# Measured values taken from PubChem BioAssay (Tox21).
# Results filed as inconclusive are left out. A call without a number means that no potency is given here. Calls of active or inactive are those of the source. Calls follow the shape of the dose curve; as a rule, active = well fitted curve in the direction sought with a large enough effect in the repeat runs; inconclusive = weak or mixed curves; inactive = no such curve, though single readings can be large; an effect the other way counts as inactive or inconclusive.
# Test: A CellTox Green Cytotoxicity Assay to monitor cytotoxicity in HEK293 cells - 16 hour (AID 1224888); also: nearly all actives have a fitted effect of over 35% in size
# Settings: CellTox Green fluorescence; series mostly up to 76.8 µM
# Summary of the method: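 Dead-cell fluorescence measured kinetically: asymmetric cyanine dye, HEK293, 600 cells/well, 5 h settle, 23 nL cpd/DMSO, 37 C, reads 0–40 h every 8 h.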
SMILES,activity change,Potency
O=C(O)c1ccc2c(c1)nc(C(=O)NC1CCN(C3CC3)CC1)n2Cc1cc(-c2ccc(Cl)s2)on1,"0.74% [at 15.8 µM, hits give high values] (inactive)",
CC(COc1ccccc1)NC(C)C(O)c1ccc(O)cc1 (stereo unspecified),,inactive
Clc1nc2ccccc2nc1Cl,,inactive
CCCCCCCCCCCC(=O)OCC,,inactive
Cc1c(-c2cccnc2)c2ccccc2n1CCCCC(=O)O,,inactive
O=[N+]([O-])c1cccc(I)c1,,inactive
O=C(O)c1c2ccccc2cc2ccccc12,,inactive
O=C(O)c1cccnc1Nc1cccc(C(F)(F)F)c1,,inactive
Cc1ccc2ccccc2c1[N+](=O)[O-],,inactive
CC(=O)c1ccc(Cl)c(Cl)c1Cl,,inactive
COc1cccc([C@H](O)C2CCN(CCc3ccc(F)cc3)CC2)c1OC,,inactive
Cc1nc2sccn2c(=O)c1CCN1CCC(=C(c2ccc(F)cc2)c2ccc(F)cc2)CC1,,inactive
C=C(C)C(=O)OCCCCCCCCCCOC(=O)C(=C)C,,inactive
COc1ccc(C(=O)Nc2ccccc2)cc1[N+](=O)[O-],,inactive
Sc1nc(S)nc(S)n1,,inactive
CCCc1ccc(OC)cc1,,inactive
CC1=C(C)C(=O)C(CCCCC#CCCCC#CCO)=C(C)C1=O,,inactive
C(/C=C/C=C/Nc1ccccc1)=Nc1ccccc1,,inactive
CO[C@@H]1[C@@H](O[C@@H]2O[C@H](C)[C@@H](O[C@H]3C[C@@](C)(O)[C@@H](O)[C@H](C)O3)[C@H](N(C)C)[C@H]2O)[C@@H](CC=O)C[C@@H](C)[C@@H](O[C@@H]2CC[C@H](N(C)C)[C@@H](C)O2)/C=C/C=C/C[C@@H](C)OC(=O)C[C@H]1OC(C)=O,,inactive
CC(=O)Nc1ccccc1O,,inactive
O=[N+]([O-])c1ccccc1CCO,,inactive
O=C(Cl)c1cc(Cl)cc(Cl)c1,,inactive
CCC1=C(C)CN(C(=O)NCCc2ccc(S(=O)(=O)NC(=O)NC3CCC(C)CC3)cc2)C1=O (stereo unspecified),,inactive
CCCCCC1CCC(=O)O1 (stereo unspecified),,inactive
CCOc1cc(OCC)c(C(C)=O)cc1OCC,,inactive

# Test: qHTS RealTime-Glo MT Cell Viability Assay in HepG2 cells - 0 hour (AID 1224889); also: nearly all actives have a fitted effect of over 50% in size
# Settings: RealTime-Glo luminescence; series mostly up to 76.8 µM
# Summary of the method: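 HepG2 cells (600/well) were dispensed with RealTime-Glo reagents, incubated 5 h at 37 °C, then treated with compounds in DMSO for up to 40 h. Nonlytic NanoLuc luminescence reflecting viable cells was read at each stated time point.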
SMILES,Potency,"activity change, negative = cytotoxicity"
C=CC(=O)OCCCCCCCCCC,inactive,
O=C(O)c1ccc2c(c1)nc(C(=O)NC1CCN(C3CC3)CC1)n2Cc1cc(-c2ccc(Cl)s2)on1,,-12.8% [at 15.8 µM] (inactive)
CC(COc1ccccc1)NC(C)C(O)c1ccc(O)cc1 (stereo unspecified),inactive,
Clc1nc2ccccc2nc1Cl,inactive,
CCCCCCCCCCCC(=O)OCC,inactive,
CCCN(C1CCN(C(=O)C2CCNCC2)CC1)[C@@H]1CCc2ccc(OC)cc2C1,inactive,
CCCOC(C)=O,inactive,
Cc1c(-c2cccnc2)c2ccccc2n1CCCCC(=O)O,inactive,
CCC(=O)O[C@@H]1C[C@H]2CC[C@]1(C)C2(C)C,inactive,
O=[N+]([O-])c1cccc(I)c1,inactive,
O=C(O)c1c2ccccc2cc2ccccc12,inactive,
O=C(O)c1cccnc1Nc1cccc(C(F)(F)F)c1,inactive,
Cc1ccc2ccccc2c1[N+](=O)[O-],inactive,
O=c1c2ccccc2oc2ccccc12,inactive,
CC(=O)c1ccc(Cl)c(Cl)c1Cl,inactive,
CCc1cnc(C(=O)O)c(C(=O)O)c1,inactive,

SMILES,Potency,"activity change, negative = cytotoxicity"
C=CC(O)CCCCC (stereo unspecified),inactive,
COc1cccc([C@H](O)C2CCN(CCc3ccc(F)cc3)CC2)c1OC,inactive,
Cc1nc2sccn2c(=O)c1CCN1CCC(=C(c2ccc(F)cc2)c2ccc(F)cc2)CC1,inactive,
C=C(C)C(=O)OCCCCCCCCCCOC(=O)C(=C)C,inactive,
C=CC(=O)NC(C)(C)C,inactive,
COc1ccc(C(=O)Nc2ccccc2)cc1[N+](=O)[O-],inactive,
Sc1nc(S)nc(S)n1,inactive,
CCCc1ccc(OC)cc1,inactive,
CC1=C(C)C(=O)C(CCCCC#CCCCC#CCO)=C(C)C1=O,inactive,
C(/C=C/C=C/Nc1ccccc1)=Nc1ccccc1,inactive,
OCC(O)c1ccccc1 (stereo unspecified),inactive,
CO[C@@H]1[C@@H](O[C@@H]2O[C@H](C)[C@@H](O[C@H]3C[C@@](C)(O)[C@@H](O)[C@H](C)O3)[C@H](N(C)C)[C@H]2O)[C@@H](CC=O)C[C@@H](C)[C@@H](O[C@@H]2CC[C@H](N(C)C)[C@@H](C)O2)/C=C/C=C/C[C@@H](C)OC(=O)C[C@H]1OC(C)=O,inactive,
O=C1c2ccccc2C(=O)C1c1ccc2ccccc2n1,inactive,
CC(=O)Nc1ccccc1O,inactive,
O=C(OCCN1CCOCC1)c1cccnc1Nc1cccc(C(F)(F)F)c1,inactive,
